# Screening results deposited in PubChem by several laboratories.
# EBI2 block: blocks human EBI2 receptor beta-arrestin signaling; EBI2 beta-arrestin recruitment, luminescence, 7a,25-OHC stimulated; P32249; AID 651636; 360,000 tested, 0.81% active; inhibition, % at 5 µM; in the data active = inhibition above about 38%;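 also: enzyme fragment complementation signal reports receptor beta-arrestin coupling in cells; 0% = agonist plus DMSO wells and 100% = wells without agonist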
# SENP7 inh: inhibitors of human SENP7 protease; recombinant SENP7, Z-RLRGG-aminoluciferin luminescence, 40 min; inhibition, % at 5 µM; 330,000 tested, 1.5% active; AID 434973;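 active = inhibition above about 50% at the single test dose, limit read from the data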;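 also: plate controls were DMSO with enzyme for no effect and no enzyme buffer wells for full effect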
# Target sequence (Q9BQF6 706-1050 limits assumed): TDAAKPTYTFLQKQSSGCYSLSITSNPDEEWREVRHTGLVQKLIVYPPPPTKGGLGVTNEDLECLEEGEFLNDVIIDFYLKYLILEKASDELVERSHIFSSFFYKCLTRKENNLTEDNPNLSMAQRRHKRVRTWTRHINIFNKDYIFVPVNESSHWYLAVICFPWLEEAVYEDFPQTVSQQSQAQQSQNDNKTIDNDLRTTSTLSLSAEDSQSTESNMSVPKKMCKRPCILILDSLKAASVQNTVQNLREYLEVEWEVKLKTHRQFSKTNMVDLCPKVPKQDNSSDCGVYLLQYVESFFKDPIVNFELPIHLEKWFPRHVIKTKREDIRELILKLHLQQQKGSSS
# AHR act: activates the human aryl hydrocarbon receptor; P35869; AHR-responsive luciferase reporter cells, luminescence; activation, % at 5 µM; 320,000 tested, 2.5% active; in the data active = activation above about 47%;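 also: 0% = vehicle wells and 100% = reference agonist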
# SENP8 block-1: inhibitors of human SENP8 protease; Q96LD8; recombinant SENP8, Nedd8 substrate fluorescence; inhibition, % at 20 µM; 360,000 tested, 0.64% active; AID 602440; in the data active = inhibition mostly above about 40%, no sharp cut-off; inactive = mostly below about 27%
# Target sequence (Q96LD8 whole entry, looked up): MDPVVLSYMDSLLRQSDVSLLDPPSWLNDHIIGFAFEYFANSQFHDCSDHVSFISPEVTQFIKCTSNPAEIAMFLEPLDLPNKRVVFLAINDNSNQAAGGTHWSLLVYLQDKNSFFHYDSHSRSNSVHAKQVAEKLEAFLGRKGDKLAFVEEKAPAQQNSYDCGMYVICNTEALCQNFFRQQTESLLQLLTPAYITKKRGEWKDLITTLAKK
# SENP8 block-2: inhibitors of human SENP8 protease; 330,000 tested, 1.2% active; Q96LD8; purified SENP8, Z-RLRGG-aminoluciferin cleavage, luminescence; inhibition, % at 10 µM; in the data active = inhibition above about 50%
# SENP6 block: blocks the human protease SENP6 | Recombinant SENP6 catalytic domain, aminoluciferin luminescence | inhibition, % at 10 µM | 330,000 tested, 1.8% active | AID 2599;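 active = inhibition above about 50% at the single tested dose, limit read from the data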;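 also: plate controls were DMSO wells with enzyme for no effect and DMSO wells lacking enzyme for full effect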
# SENP8 conf: confirmation of human SENP8 protease inhibitors | shares compounds with SENP7 inh | Recombinant SENP8, Z-RLRGG-aminoluciferin luminescence, 60 min | inhibition, % at 12.5 µM | 6,200 tested, 40% active | AID 488912;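 active = mean inhibition across replicates above about 50%, limit read from the data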
# SENP6 conf: confirmation of human SENP6 protease inhibitors; shares compounds with SENP7 inh; recombinant SENP6, Z-RLRGG-aminoluciferin luminescence; inhibition, % at 12.5 µM; 6,200 tested, 58% active
# SENP7 confirm: confirmation of human SENP7 protease inhibitors; shares compounds with SENP7 inh; recombinant SENP7, Z-RLRGG-aminoluciferin luminescence, 40 min; inhibition, % at 12.5 µM; 6,200 tested, 69% active; AID 488917
# Casp3 SENP sel: caspase-3 inhibition (SENP selectivity assay). shares compounds with SENP7 inh. purified caspase-3, Z-DEVD-aminoluciferin luminescence, 60 min. inhibition, % at 12.5 µM. 6,200 tested, 60% active;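 active = mean inhibition above about 50%, limit read from the data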;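 also: plate controls were enzyme with DMSO for no effect and wells without caspase-3 for full effect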
# SENP luc ctr: luminescence interference (SENP counter-screen). shares compounds with SENP7 inh. Pre-incubated SENP8/Z-RLRGG-aminoluciferin, luciferase luminescence interference. inhibition, % at 12.5 µM. 6,200 tested, 39% active. AID 488919;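 active = mean inhibition above about 50% when retested at one dose, limit read from the data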;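 also: plate controls were DMSO wells with completed reaction for no effect and substrate without enzyme for full effect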
# An asterisk follows results filed as active; · = not tested or not shown. Compounds with a hit are over-represented: about 5% of the library has one in this group of screens.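 The calls were made as follows, unless noted: active = mean inhibition above about 50% in the one-dose retest (limit read from the data); inactive = the rest.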
SMILES,EBI2 block,SENP7 inh,AHR act,SENP8 block-1,SENP8 block-2,SENP6 block,SENP8 conf,SENP6 conf,SENP7 confirm,Casp3 SENP sel,SENP luc ctr
Cn1cc(S(=O)(=O)N2CCCC2)cc1C(=O)Nc1cccc(C(F)(F)F)c1,16,8,4,13,-11,0,·,·,·,·,·
O=C(NCC1CC1)c1ccc2c3n(nc2c1)-c1ccccc1CO3,-2,68*,-8,-224,78*,82*,83*,84*,98*,92*,80*
CSc1nnc(NC(=O)c2ccc(S(=O)(=O)N(C)C)cc2)s1,-9,51*,2,-5,41,22,16,14,13,32,6
NC(=O)c1ccc(NC(=O)COC(=O)c2cccc(Oc3ccccc3)c2)cc1,5,4,-2,10,-4,-1,·,·,·,·,·
CCOC(=O)c1ccc(NC(=O)N2CCc3ccccc32)cc1,1,96*,-4,17,77*,91*,-13,81*,95*,76*,23
CCOC(=O)c1ccc(NC(=O)c2ncn3c2C(=O)NC[C@@H]3C)cc1,-8,·,·,9,·,·,·,·,·,·,·
Cn1cc(Cl)c(C(=O)Nc2nccs2)n1,-4,-5,3,11,-1,-16,·,·,·,·,·
O=C(N/N=C/c1c[nH]c2ccccc12)c1ccc2c(c1)OCCO2,7,48,48*,-116,31,54*,45,43,77*,55*,60*
CC1(C(=O)O)CCN1C(=O)c1cccc(OC(F)(F)F)c1 (stereo unspecified),-5,·,·,18,·,·,·,·,·,·,·
CCCc1cc(C(=O)N2CCCN(C)CC2)cs1,1,-10,-1,7,-1,-5,·,·,·,·,·
CCOc1ccc2nc(S(=O)(=O)NC(=O)C3(C)CCN3C(=O)CCc3cccs3)sc2c1 (stereo unspecified),5,·,·,6,·,·,·,·,·,·,·
Cn1c(SCc2ccccc2F)nc2cccnc21,-10,48,-2,10,25,60*,54*,51*,81*,64*,57*
COc1ccc(-c2csc(-n3cccn3)n2)cc1,10,80*,8,9,72*,81*,10,79*,96*,65*,69*
c1ccc(-c2nnc(-c3ccccc3)nn2)cc1,14,96*,19,28,83*,88*,8,13,26,36,29
CCOc1ccccc1CNC(=O)c1nn(CC)cc1[N+](=O)[O-],-6,-10,5,19,-7,6,·,·,·,·,·
COc1cc(OC)cc(-c2cc3ccc(OC)cc3cn2)c1,18,100*,6,-304,97*,99*,100*,101*,104*,99*,98*
O=C1C(C=Nc2ccc(F)cc2)=C(O)c2ccccc21,18,95*,-5,23,74*,76*,51*,54*,67*,66*,20
O=C(Nc1ccc2c(c1)CCC2)Nc1ccccc1F,-8,99*,-6,5,92*,96*,69*,95*,102*,92*,76*
CSc1nnc(NC(=O)c2ccc3c(c2)OCO3)s1,-2,97*,20,-109,90*,96*,30,38,64*,51*,12
C[C@@H]1CN([C@@H](C)CO)C(=O)CCCn2nncc2CO[C@H]1CN(C)S(=O)(=O)c1cccc(F)c1,5,·,·,10,·,·,·,·,·,·,·
O=C(O)c1ccccc1CSc1nc2ccccc2[nH]1,-6,47,11,0,47,70*,72*,70*,87*,88*,76*
COc1cccc(OCc2cc(/C=N/Nc3ccc(C(=O)O)cc3)ccc2OC)c1,-13,11,7,-201,80*,87*,58*,84*,95*,48,22
CCCC(=O)c1ccc(N2CCC(C)CC2)c(F)c1,3,-9,-2,7,-22,-5,·,·,·,·,·
COc1ccccc1N(CC(=O)NC1CCCCC1)C(=O)c1csnn1,-3,1,-3,21,6,-4,·,·,·,·,·
COc1ccc(C(=O)NCc2ccc(-c3nc4ccccc4s3)cc2)cc1OC,19,3,-2,-45,0,-12,·,·,·,·,·
SMILES,EBI2 block,SENP7 inh,AHR act,SENP8 block-1,SENP8 block-2,SENP6 block,SENP8 conf,SENP6 conf,SENP7 confirm,Casp3 SENP sel,SENP luc ctr
CCC(=O)N1CCCC1(C)C(=O)Nc1ccc2scnc2c1 (stereo unspecified),-6,·,·,4,·,·,·,·,·,·,·
O=C(Nc1cc([N+](=O)[O-])ccc1O)c1ccc2c(c1)C(=O)N(Cc1ccco1)C2=O,13,38,2,8,76*,82*,47,84*,74*,77*,84*
N#Cc1c(Nc2ccc(Cl)cc2)s[nH]c1=O,-9,25,13,-23,47,59*,56*,49,85*,69*,39
O=C(Nc1ccc(N2CCCCC2)cc1)c1ccccn1,-40,100*,-9,1,95*,101*,95*,98*,103*,98*,76*
O=C(NCc1nnnn1-c1ccc(F)cc1)c1ccc2c(c1)OCO2,-8,·,·,11,·,·,·,·,·,·,·
CC(=O)Nc1ccc(NC(=S)NC(=O)c2oc3ccccc3c2C)cc1,9,4,18,16,8,13,·,·,·,·,·
N=c1c(C(=O)NC2CCCCC2)cc2c(=O)n3ccccc3nc2n1CCc1ccccc1,10,6,-6,-295,3,-21,·,·,·,·,·
N/C(=N\OC(=O)CCCc1ccccc1)c1ccccc1,3,2,-3,4,7,31,·,·,·,·,·
Cc1cc(N2Cc3ccccc3C2)ccc1C=O,-5,11,12,-2,50,57*,45,73*,93*,80*,28
